# Source: PubChem BioAssay (NCI)
# Compounds without any hit were thinned out: in the full panel of roughly 83,000, 20% have a hit.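 In brief: 96-well plates, 48 h treatment, single concentration, percent growth endpoint.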 Unmarked numbers belong to inactive results. Activity calls are given as the source filed them. How the source made its calls: active means growth percent below 10; inactive means the rest.
# Test system: MDA-MB-468 breast
# Assay: NCI-60 one-dose screen, 48 h (100 = growth as untreated, 0 = no growth, -100 = all killed)
# Conditions: 10 µM unless noted
row,SMILES,growth
1,O=C(NNc1nc2cc(F)cc(F)c2n2cccc12)c1cccnn1,-21% (active)
2,FC(F)(F)c1ccc2c(Nc3cccc(C4CC(c5ccccc5)=NN4c4ccc(Cl)cc4)c3)ccnc2c1 (configuration not stated),47.4%
3,Cc1csc(N/N=C/c2ccncc2)n1,107%
4,CCCCCCCCCCCCCCCCC(C(=O)O)C(O)(CC(=O)O)C(=O)O (configuration not stated),102%
5,CN(C)CC1CCCCCC(CN(C)C)C1=O (configuration not stated),15.3%
6,CCOc1ccccc1NC(=O)CCl,79.4%
7,Cc1ccc(Nc2cc(N)nc(N)n2)cc1Cl,77.8%
8,COc1cc(/C=N/Nc2ccnc3cc(Cl)ccc23)cc(OC)c1O,-72.1% (active)
9,CCSc1ncnc2c1ncn2C1OC(CO)C(O)C1O (configuration not stated),15.8%
10,COc1cc2c(cc1I)-c1c(cc(OC)c(OC)c1OC)CC[C@@H]2NC(C)=O,-6.02% (active)
11,COc1cc(OC)c2sc(-c3ccc(-n4cncc4-c4cc(OC)c(OC)c(OC)c4)cc3)nc2c1,43.5%
12,COc1cc(C2CC(c3ccc(Nc4nc(NCCO)nc(N5CCOCC5)n4)cc3)=NN2c2cc(Cl)cc(Cl)c2)cc(OC)c1OC (configuration not stated),64%
13,CCn1c(Cc2ccccc2Nc2c(Cl)cccc2Cl)nnc1SCC(=O)NN1C(=O)/C(=C/c2cccc(OC)c2OC)SC1=S,99.5%
14,Cc1cc(C(=O)Nc2cc(Nc3ncccc3-c3ncnc4nc[nH]c34)ccc2F)cc(C(C)(C)C#N)c1,87.7%
15,COc1ccc2nc(-c3c(-c4ccccc4)nc4ncccn34)[nH]c2c1,89.4%
16,CC(C)OC(=O)[C@H](C)N[P@@](=O)(OC[C@@]1(C)O[C@@H](n2cc(F)c(N)nc2=O)C[C@@H]1O[P@](=O)(N[C@@H](C)C(=O)OC(C)C)Oc1ccccc1)Oc1ccccc1,97.9%
17,Cc1ccc(Nc2ccc(O)c3c2C(=O)c2c(O)ccc(Nc4ccc(C)cc4)c2C3=O)cc1,95.8%
18,COC(=O)c1ccc(NC(=O)c2ccc(-c3cccc([N+](=O)[O-])c3)o2)cc1,96.5%
19,O=C1/C=C/[C@@H](O)[C@@H]2C[C@@H](O)C[C@H]2/C=C/CCC[C@H](CCO)O1,-54.5% (active)
20,CCOC(=O)/C=C/c1ccc([N+](=O)[O-])o1,53.6%
21,OC1CCCc2ccccc21 (configuration not stated),97.4%
22,COc1ccc([C@H]2c3[nH]c4ccccc4c3C[C@H]3C(=O)N(C4CCN(Cc5c(Cl)cccc5Cl)CC4)CC(=O)N23)c(OC)c1,92.8%

row,SMILES,growth
1,CC1=C/C(=C(\c2cc(C)c(O)c(C(=O)O)c2)c2c(Cl)cccc2Cl)C=C(C(=O)O)C1=O,104%
2,Cc1[nH]nc2ccc3nc(-c4ccc5[nH]ncc5c4)c4c(c3c12)CCCC4,-6.72% (active)
3,O=[N+]([O-])c1cccc(/C=C/c2ccccn2)c1,48.1%
4,O=C1/C(=C/c2ccc([N+](=O)[O-])s2)Oc2cc(Cl)ccc21,-17.8% (active)
5,CC(C)(C)c1ccc(C(=O)Nc2sc3c(c2C(N)=O)CCC(=O)C3)cc1,-54.7% (active)
6,COc1cccc(-c2nn(-c3ccccc3)cc2-c2ccnc(NCCNC(=O)Nc3ccc(Cl)c(Cl)c3)c2)c1,-17.4% (active)
7,CC(=O)n1cc(C=O)c2ccccc21,112%
8,CCOC(=O)N1CCN(CCCCOc2ccc(C(C)(C)CC)cc2)CC1,92.9%
9,C=CCn1c(SCC(=O)Nc2ccc(C(=O)/C=C/c3cc(OC)c(OC)c(OC)c3)cc2)nnc1-c1cc(OC)c(OC)c(OC)c1,26.1%
10,Cn1cnc2c(F)c(Nc3ccc(Br)cc3F)c(C(=O)NOCCO)cc21,97.3%
11,O=c1oc2ccc(Cl)cc2c(=O)n1-c1ccc(F)cc1F,-4.5% (active)
12,C#Cc1cccc(Nc2ncnc3cc4c(cc23)OCCOCCOCCO4)c1,-26.7% (active)
13,COc1ccc(NS(=O)(=O)N2CCCCC2)cc1,105%
14,COc1cc(/C=C2/C=C(c3ccccc3)N(CCc3ccc(S(N)(=O)=O)cc3)C2=O)cc(OC)c1OC,94.7%
15,CCCCCCCCCCCCCCCCCC(=O)[O][Sn]([CH2]CCC)([CH2]CCC)[CH2]CCC,-96.2% (active)
16,c1ccn2nnnc2c1,107%
17,O=C(C[C@@H](C(=O)NCc1cccc(C(F)(F)F)c1)N1C(=O)[C@@H](N2C(=O)OC[C@@H]2c2ccccc2)[C@H]1/C=C/c1ccccc1)NC1CCN(Cc2ccccc2)CC1,-1.25% (active)
18,O=C(Nc1cccc(Cn2c(=O)[nH]c3ccc(Oc4ncccn4)cc3c2=O)c1)c1ccc(Cl)cc1,16.8%
19,CC(C)n1nc(C#Cc2cccc(NC(=O)c3cccc(C(F)(F)F)c3)c2)c2c(N)ncnc21,8.73% (active)
20,Cc1ccc(S(=O)(=O)Nc2sccc2-c2nc(-c3ccccc3)no2)cc1,97.7%
21,COc1ccc(C(=O)c2cc(OC)c(OC)c(OC)c2)cc1/C=C/C(=O)c1ccc(OC)c(OC)c1,8.42% (active)
22,CC(=O)O.[In],101%

row,SMILES,growth
1,Clc1nc(Cl)c2ncn(CCOCCn3cnc4c(Cl)nc(Cl)nc43)c2n1,-72.3% (active)
2,O=C1c2ccccc2C(=O)c2c1oc1c2c(=O)[nH]c2ccc(Cl)cc21,-32.4% (active)
3,COc1ccc(Cn2c(Br)c3c(c2Br)-c2nc(N)sc2CC3)cc1,-5.61% (active)
4,CCCCCCCCCCCCCC(=O)C(C)N (configuration not stated),33.3%
5,Cc1cc(C=O)c(C)c2c1[nH]c1ccccc12,68.1%
6,C=CCNCCC#N,98.1%
7,CC(C)Sc1nc(-c2ccc(Br)cc2)c(C#N)c(N2CCCCC2)n1,93.9%
8,COc1ccc(/C=C/C(=O)NCC(C)O)cc1 (configuration not stated),94.2%
9,CC1(C)CC[C@]2(C(=O)N3CCNCC3)CC[C@]3(C)C(=CC[C@@H]4[C@@]5(C)CCC(=O)C(C)(C)[C@@H]5CC[C@]43C)[C@@H]2C1,105%
10,O=S(=O)(NC1CC2CCC1C2)c1ccc2c(c1)C(=NO)c1cc(S(=O)(=O)NC3CC4CCC3C4)ccc1-2 (configuration not stated),-61.9% (active)
11,CCN1CCN(CC(=O)Nc2nc3ccc(NCc4ccc(Br)cc4)cc3s2)CC1,61.1%
12,CC(=O)c1cc(Cl)ccc1O,97.5%
13,CCN(CC)c1ccc(/C=N/NC(=O)c2ccc(S(N)(=O)=O)cc2)cc1,1.85% (active)
14,Clc1ccc(-c2cn3cc(Cc4ccc(Cl)c(Cl)c4)sc3n2)cc1,80.5%
15,Cc1ccc2c(C(C[N+](=O)[O-])c3ccco3)c(-c3ccccc3)[nH]c2c1 (configuration not stated),8.5% (active)
16,CCCCCC(CCCCC)C(=O)O,116%
17,O=C1c2cc(I)ccc2Oc2cc([N+](=O)[O-])ccc2N1c1ccc(Cl)cc1F,96.2%
18,N/C(=N\O)c1ccncc1,121%
19,Nc1ccccc1SC(CC(=O)c1ccccc1)c1c(Cl)cccc1Cl (configuration not stated),64.7%
20,O=C(Nc1ccc(OS(=O)(=O)c2ccc(F)cc2)cc1)C12CC3CC(CC(C3)C1)C2,39.4%
21,C/C=C/C(N)=O,101%
22,c1cncc(-c2csc(-c3c[nH]c4ccccc34)n2)c1,99.1%

row,SMILES,growth
1,CCOC(=O)c1cc2c(n1Cc1ccccc1)-c1oncc1CC2,40.1%
2,C=C1C(=O)O[C@H]2[C@H]1CCC(/C=N/c1ncc(Br)cc1N)=C\CC[C@@]1(C)O[C@@H]21,-51% (active)
3,COc1ccc(-c2nc(-c3ccccc3)c(-c3ccccc3)n2C2CC2)cc1OC1CCCCC1,58.8%
4,Cc1cnc(C(=O)NNc2nc3sc4c(c3c(=O)n2C)C(C)CCC4)cn1 (configuration not stated),-28% (active)
5,CC/C=C\C[C@H](O)C/C=C1/C(=O)C=C[C@@H]1C/C=C\CCCC(=O)OC(C)C,-17% (active)
6,Fc1ccccc1Nc1ccc2nnc(-c3ccncc3)n2n1,105%
7,C=NNc1ccccc1,91.2%
8,COC(=O)c1ccc(NC(=O)CCl)cc1,83.2%
9,Nc1c(C(=O)Nc2c(Cl)cccc2Cl)sc2nc3c(cc12)CCCC3,82.3%
10,C[N+](C)(C/C=C/c1ccccc1)Cc1ccccc1,78.8%
11,O=C(CN1CCN(c2cc(=O)n(-c3ccccc3)c3ccccc23)CC1)Nc1nc(-c2ccccc2)cs1,13.3%
12,Cc1ccc2nc(NC(=O)CSc3nc(Cl)c(C#N)c(-c4ccccc4)n3)sc2c1,87.5%
13,CC[C@H](C)[C@@H]1NC(=O)[C@H]([C@@H](C)O)NC(=O)C(Cc2ccccc2)NC(=O)[C@@H]2CCCN2C(=O)C(C(C)C)NC(=O)C(Cc2ccccc2)NC(=O)CNC(=O)[C@@H]2CCCN2C1=O (some centres not stated),53%
14,CCCCCN1C=C/C(=C\C(=O)N(C)c2ccccc2Br)c2ccccc21,71.2%
15,O=C(CBr)c1ccc(OC(=O)c2ccccc2)cc1,116%
16,Fc1ccc2c(c1)c(-c1nc(-c3c[nH]c4ncccc34)cs1)cn2CCCN1CCOCC1,18.3%
17,COc1ccc(Cc2nn(CC(=O)N/N=C/c3ccc(Cl)cc3)c(=O)c3c(C)noc23)cc1,80.4%
18,Nc1ccccc1SC1CC(=O)N(c2ccc(Cl)c(Cl)c2)C1=O (configuration not stated),80.4%
19,COc1cc(C2CC(=O)Nc3c2c(C)nn3-c2nc3ccccc3[nH]2)c(OC)c2c1OCO2 (configuration not stated),36.7%
20,Cc1ccc(/C=N/Nc2nc(Nc3ccccc3)nc(Nc3ccc(S(N)(=O)=O)cc3)n2)cc1,65%
21,C=CC(COC(c1ccccc1)(c1ccccc1)c1ccccc1)N(CC)CC (configuration not stated),14.5%
